Screening data: PubChem, National Center for Advancing Translational Sciences (NCATS)
DRD3 agonist – D3 dopamine receptor (human) agonism | D3R DiscoveRx beta-arrestin cells, luminescence, 90 min | max activation, % | 0.58% of 410,000 active; in the data active means max activation above about 30%; further: 0% is about no effect
Target sequence (P35462 whole entry, looked up): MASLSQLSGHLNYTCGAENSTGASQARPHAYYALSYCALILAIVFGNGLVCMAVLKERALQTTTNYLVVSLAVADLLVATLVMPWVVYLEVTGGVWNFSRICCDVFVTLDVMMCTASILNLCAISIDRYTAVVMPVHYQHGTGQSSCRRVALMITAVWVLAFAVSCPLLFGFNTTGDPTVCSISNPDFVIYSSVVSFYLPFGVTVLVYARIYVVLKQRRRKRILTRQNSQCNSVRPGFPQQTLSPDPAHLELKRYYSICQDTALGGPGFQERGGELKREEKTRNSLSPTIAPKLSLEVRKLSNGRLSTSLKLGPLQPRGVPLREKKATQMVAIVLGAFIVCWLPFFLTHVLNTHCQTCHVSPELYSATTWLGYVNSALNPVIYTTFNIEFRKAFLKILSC
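Cells at 1500/well, incubated overnight, then treated with pinned compounds (dopamine as control) for 90 min at 37 degrees C. DiscoveRx reagent added for 30 - 60 minutes at room temperature; luminescence read.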
D3 antag – blocks the human D3 dopamine receptor. P35462. D3R cells, DiscoveRx beta-arrestin luminescence, antagonist mode; active compounds read low. max response, negative = inhibition, %. 2.5% of 360,000 active. AID 652054; in the data active means max response below about -50%; inconclusive means no clear call, values can overlap the other calls; further: on the % scale 0 is the no-effect control and ±100 the full control effect
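Cells plated overnight at 1500 cells/well, then exposed to library compounds with dopamine controls for 90 minutes at 37 degrees C. DiscoveRx reagent added for 30–60 minutes at room temperature; luminescence read, quantitative HTS format.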
Integrin act MD – activators of alpha7 integrin expression for muscular dystrophy. Potency, µM (doses to about 38.3 µM), for the others: at the highest dose activation, hits mostly activators. 0.064% of 350,000 active. alpha7betagal myoblasts, beta-gal FDG fluorescence, 48 h; active means well fitted activation curve with a large enough effect; inconclusive means small, poorly fitted or top-dose-only effect; inactive means no such curve, though single readings can be large or run the other way;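 further: potency means the concentration at half of the fitted maximal effect; 100% = response of the positive control SU9516; nearly all actives have a fitted effect of over 60% in size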
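alpha7betagal+/- myoblasts (passage 13, 250/well) treated 48 h at 37C with compounds at 1:260 dilution of DMSO stock. Lysed, then beta-galactosidase activity read as FDG fluorescence (ex 480/em 540) after 30 min, with pre-read for autofluorescence.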
Starred values were filed as active, the others as inactive; u = inconclusive; x = no result shown. Most compounds without a hit are left out; they make up all but 2.9% or so of the library.

SMILES	DRD3 agonist	D3 antag	Integrin act MD
Cc1ccc(CCC2C3=C(CCCC3=O)OC3=C2C(=O)CCC3)cc1	30.4*	u	11.7%
Cc1ccc(C(=O)Nc2ccc(S(=O)(=O)O)c3cc(S(=O)(=O)O)cc(S(=O)(=O)O)c23)cc1NC(=O)c1cccc(NC(=O)Nc2cccc(C(=O)Nc3cc(C(=O)Nc4ccc(S(=O)(=O)O)c5cc(S(=O)(=O)O)cc(S(=O)(=O)O)c45)ccc3C)c2)c1	6.3	x	x
COCCn1c(C)nc2oc3ccc(Br)cc3c(=O)c2c1=O	0.2	23.2	-22.0%
Cc1cc(C)cc(OCC(=O)N2CCc3ccccc3C2)c1	-16.3	4.9	43.1%
Cc1cc(C)cc(NC(=O)c2cc(S(=O)(=O)N3CCCC3)ccc2F)c1	6.7	x	x
NC(=O)c1nsc(C(=O)N(CC(=O)NCc2ccccc2)c2cccc(F)c2)c1N	-5.7	-2.3	21.6%
CCOC(=O)N1CCN(C(=O)c2ccc3[nH]c(C)c(C)c3c2)CC1	7.9	26.8	7.2%
COc1ccc(C(=O)NNC2=Nc3cccc4cccc2c34)cc1	-11.7	-68.0*	4.4%
CCN1CCN(c2cc(C)c3cc(NC(=O)Cc4ccc(OC)c(OC)c4)ccc3n2)CC1	-3.3	-2.9	9.4%
Oc1c(Cl)cc(Cl)cc1/C=C/c1ccc2cccc(O)c2n1	32.2*	1.3	-78.1%
COc1cccc(CNC(=O)CNC(=O)c2cccs2)c1	-0.4	12.2	9.7%
COCCN1C(=O)c2ccccc2C(C(=O)N2CCN(c3ccccn3)CC2)C1c1ccc(F)cc1 (stereo unspecified)	-6.2	-51.3*	0.0%
O=C(NCCOc1ccccc1)c1cc(C(=O)NCCOc2ccccc2)cc([N+](=O)[O-])c1	-9.8	7.8	-21.0%
COc1ccc2c(c1)c1c(c(=O)n(CCc3ccccc3)c(=O)n1Cc1cccc(C)c1)n2C	8.4	x	x
Cc1ccc(OC(=O)c2ccc3snnc3c2)cc1	-12.2	-22.0	10.4%
CCCCCCCCN1C(=O)[C@H](CC(=O)NCCCOCCCC)C[C@@]2(C(=O)OC)CCCCC=C12	86.5*	3.3	x
Cc1cc(Cl)ccc1OCCCC(=O)NN	1.3	4.1	-7.9%
Cc1cc(C)c(NC(=O)CS(=O)CC(=O)Nc2ccc(F)cc2F)c(C)c1 (stereo unspecified)	-4.8	-11.3	1.7%
CC(=NNC(=S)N1CCN(C2CCCCCC2)CC1)c1ccccn1	-15.6	u	0.0%
CCCCCNc1nc(NCCCO)c(C#N)c2c1CN(C)CC2	-9.1	-7.0	-3.9%
Cc1ccc(C)c(N2CCN(Cc3nnc(-c4ccc5c(c4)OCO5)o3)CC2)c1	-6.2	x	x
O=C(O)CCn1c(=O)oc2cc(S(=O)(=O)N3CCCC3)ccc21	3.5	-4.9	14.2%
Oc1ccc(N=Nc2ccccc2C(F)(F)F)c2cccnc12	-16.7	-124.5*	-33.5%
N#Cc1nc(-c2cccs2)oc1N1CCN(Cc2ccccc2)CC1	-42.8	-74.7*	-23.2%
O=C(Cn1ncn2cccc2c1=O)NCc1cccc(Br)c1	-8.7	x	x
SMILES	DRD3 agonist	D3 antag	Integrin act MD
CC1CCCN(CCCNC(=O)c2nn(C)c3c2CSc2ccccc2-3)C1 (stereo unspecified)	-17.5	-66.0*	-47.7%
O=C(/C=C/c1ccncc1)c1ccc2c(c1)OCCO2	2.4	-54.0*	-62.2%
COC(=O)c1cc(NC(=O)c2ccccc2)c(=O)oc1C	3.9	8.9	21.9%
C#CC(=O)N(c1cc(OC)ccc1OC)C(C(=O)NC1CCCC1)c1cccs1 (stereo unspecified)	-6.4	-62.2*	u
Cc1ccc(/C=N/Nc2ncc(Cl)cc2Cl)s1	31.1*	27.7	-4.3%
CC(CC1C(C#N)=C(N)OC2=C1C(=O)CCC2)c1ccccc1 (stereo unspecified)	1.6	16.5	22.3%
CCOC(=O)N1CCN(C(=O)c2ccc(Cl)c(S(=O)(=O)N3CCOCC3)c2)CC1	1.0	11.1	6.9%
COCCCn1c(N)c(-c2nc3ccccc3n2C)c2nc3ccccc3nc21	13.7	-87.9*	0.0%
O=C(NCCN1CCN(c2ccccc2)CC1)Nc1ccc(Cl)cc1	-23.5	-54.7*	4.1%
COc1cc2c(C(=O)NCCCN3CCN(c4cccc(Cl)c4)CC3)cn(C)c(=O)c2cc1OC	31.1*	-56.1*	-41.3%
O=C(CNS(=O)(=O)c1ccc([N+](=O)[O-])cc1)N/N=C/c1ccc(O)cc1O	6.8	11.0	16.1%
COc1ccc(NC(=O)CN(C)CC(=O)Nc2ccc(C)c(S(=O)(=O)N3CCCCC3)c2)cc1	-1.1	-1.6	-36.9%
O=[N+]([O-])c1ccccc1S(=O)(=O)c1ccccc1	-6.9	-10.8	-41.8%
CNS(=O)(=O)c1ccc(NC(=S)Nc2ccc3c(c2)OCO3)cc1	-9.4	5.0	-2.5%
O=S(=O)(NC(=NC1CCCCC1)c1ccccc1)c1ccccc1	9.6	11.0	0.0%
CN(C)CCCCOc1cccc(Br)c1	-7.1	-4.4	-3.9%
Cc1ccc2c(C)ccc(O)c2n1	-7.5	-78.6*	-30.2%
Cc1sc2ccccc2[n+]1CCC(C)S(=O)(=O)[O-] (stereo unspecified)	-16.9	-66.8*	3.5%
CC1CCCCN1CCCNC(=O)c1nn(C)c2c1CSc1ccccc1-2 (stereo unspecified)	-24.9	u	20.7%
O=C(NC(=S)Nc1ccc(S(=O)(=O)Nc2nccs2)cc1)c1ccc(Br)o1	-1.2	u	5.3%
NC(=O)CC(CC(=O)OCc1ccccc1)c1ccccc1 (stereo unspecified)	-4.8	-1.8	25.3%
CCOc1ccc(S(=O)(=O)Nc2cccc(C(=O)NCC(c3ccccc3)N(C)C)c2)cc1 (stereo unspecified)	-16.6	-67.9*	19.0%
CCOC(=O)c1cnc2cc3c(cn2c1=O)CCCC3	-15.9	-0.6	4.7%
CCCCCCCCCCCC(=O)NC(C(=O)OCC)C(O)c1cccc([N+](=O)[O-])c1 (stereo unspecified)	32.3*	4.3	-60.5%
O=C(O)c1cc(-c2ccco2)nc2ccccc12	17.5	4.8	7.1%
SMILES	DRD3 agonist	D3 antag	Integrin act MD
Cc1ccc2[nH]nc(C(=O)N3CCCC(C(=O)c4ccc(Cl)cc4)C3)c2c1 (stereo unspecified)	34.3*	33.3	3.4%
CCOC(=O)c1cc(S(=O)(=O)NCCc2ccccc2)cn1C	-6.1	2.4	18.0%
CC1CCN(CCCNC(=O)COc2cc(=O)n(C)c3ccccc23)CC1	-7.2	-74.8*	0.0%
CCOc1ccc2nc(Nc3nc(CSc4nnnn4-c4ccccc4)cc(=O)[nH]3)nc(C)c2c1	2.4	20.8	8.5%
CCCCC/C=C\C/C=C\C/C=C\CCCCC(=O)O	-11.2	8.6	x
CC(C)OCCCn1c(=S)[nH]c2ncccc2c1=O	-0.2	0.0	-9.1%
O=C(NCCCN1CCN(c2ccccc2F)CC1)c1ccc2nc(Cc3ccccc3)oc2c1	1.0	x	x
